HP1b chromo inh = HTS for Inhibitors of HP1-beta Chromodomain Interactions with Methylated Histone Tails | Chromobox protein homolog 1 (Homo sapiens), P83916 | AlphaScreen HP1-beta / biotin-H3K9me3 peptide binding | Potency, µM (top dose mostly 114 µM), hits mostly inhibitors | 390,000 compounds, 0.56% hits; further: nearly all actives have a fitted effect of over 70% in size
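AlphaScreen: HP1-beta (50 nM) preformed 30 min with biotin-H3(1-18)K9me3 peptide (50 nM) in PBS pH 7.4, 0.01% Tween-20. Compound added for 30 min at RT, then streptavidin donor/nickel chelate acceptor beads (10 ug/mL) for 30 min.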
GLS inhibitor = qHTS for Inhibitors of Glutaminase (GLS); AID 624170, 2012; GLS enzymatic activity, qHTS titration; Potency, µM (highest dose often 45.5 µM), actives largely listed as inhibitors; 410,000 compounds, 0.21% hits
Target sequence (O94925 whole entry, looked up): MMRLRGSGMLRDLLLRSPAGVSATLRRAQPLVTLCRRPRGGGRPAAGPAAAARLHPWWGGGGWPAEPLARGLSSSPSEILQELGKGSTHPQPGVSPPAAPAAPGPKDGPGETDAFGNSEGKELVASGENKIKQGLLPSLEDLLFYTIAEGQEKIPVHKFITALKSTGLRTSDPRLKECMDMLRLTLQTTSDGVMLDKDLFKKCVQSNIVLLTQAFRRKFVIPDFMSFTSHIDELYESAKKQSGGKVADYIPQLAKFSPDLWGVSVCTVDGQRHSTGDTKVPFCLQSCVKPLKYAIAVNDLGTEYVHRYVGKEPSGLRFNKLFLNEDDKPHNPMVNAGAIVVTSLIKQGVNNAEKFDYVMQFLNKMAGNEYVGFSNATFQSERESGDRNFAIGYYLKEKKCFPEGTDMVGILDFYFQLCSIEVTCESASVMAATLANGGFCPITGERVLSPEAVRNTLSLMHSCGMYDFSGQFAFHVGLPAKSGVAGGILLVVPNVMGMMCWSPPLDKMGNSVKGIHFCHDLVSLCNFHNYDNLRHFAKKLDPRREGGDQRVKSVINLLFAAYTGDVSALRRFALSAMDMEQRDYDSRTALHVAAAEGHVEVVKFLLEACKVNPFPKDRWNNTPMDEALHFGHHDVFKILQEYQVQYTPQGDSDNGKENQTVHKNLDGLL
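hKGA; 45 mM KH2PO4 pH 8.2 + 0.02% Tween-20; cpd via pin tool; 1 mM Gln soln; GluOx/HRP/Amplex Red; RT 30 min; fluor. t0 & final.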
JMJD2A Tudor = qHTS Assay for Inhibitors of JMJD2A-Tudor Domain; Lysine-specific demethylase 4A (Homo sapiens), O75164; AlphaScreen JMJD2A-Tudor / H3K4me3 peptide binding; Potency, µM (top dose mostly 114 µM), most hits filed as inhibitors; 390,000 compounds, 4.4% hits; further: nearly all actives have a fitted effect of over 50% in size
BAZ2B block = qHTS Assay for Inhibitors of BAZ2B; AlphaScreen BAZ2B-H3K14Ac peptide displacement; Potency, µM (top dose mostly 114 µM), most hits filed as inhibitors; 360,000 compounds, 4.4% hits; AID 504333, 2011; further: nearly all actives have a fitted effect of over 60% in size
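In this displacement format the biotinylated H3(5-23) peptide acetylated at Lys14 serves as ligand at 50 nM, with BAZ2B at 50 nM in PBS pH 7.4 containing 0.01% Tween-20. Donor and acceptor beads are 10 ug/mL final.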
G9a inh = qHTS Assay for Inhibitors of Histone Lysine Methyltransferase G9a; 350,000 compounds, 8.8% hits; Histone-lysine N-methyltransferase EHMT2 (Homo sapiens), Q96KQ7; Potency, µM (doses to about 102 µM), actives largely listed as inhibitors; G9a H3K9 monomethylation, AlphaScreen, 2 h; AID 504332, 2011; further: nearly all actives have a fitted effect of over 75% in size
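Step 1: enzyme (final 20 nM) with compound, 15 min RT. Step 2: substrate peptide 500 nM and SAM 20 uM, 2 h RT. Step 3: anti-H3K9me1 antibody and AlphaScreen beads, 10 min, then plate read.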
Large screens that a line does not name were inactive. Most compounds without a hit are left out; they make up all but 10% or so of the library. The call rests on the fitted dose curve; in most records, active means well fitted curve in the direction sought with a large enough effect; inconclusive means small, poorly fitted or top-dose-only effect, or another doubt; inactive means no such curve, though single readings can be large; an effect the other way counts as inactive or inconclusive.

N#Cc1c(Cc2cccc3ccccc23)nn(CCO)c1N	none (no result: BAZ2B block, G9a inh)
O=C(CSc1nc2ccccc2n1CC(=O)N1CCOCC1)N1CCCC1	none
CC1CCc2c(nc3nc[nH]n3c2=O)C1 (stereo unspecified)	none
CCCCn1c(-c2csc(C(C)C)c2)n[nH]c1=S	HP1b chromo inh inconclusive, JMJD2A Tudor 79.4µM, G9a inh 3.98µM
CCCC(C(=O)O)n1c(O)c(C=C2N=c3ccccc3=N2)sc1=S (stereo unspecified)	JMJD2A Tudor 20µM, G9a inh inconclusive
CC(=O)Nc1ccc(-c2ccnc3c2CC(C(=O)NCC2CCOCC2)O3)cc1 (stereo unspecified)	none (no result: HP1b chromo inh, JMJD2A Tudor, BAZ2B block, G9a inh)
O=c1cc(CSc2ccccc2)[nH]c(=S)[nH]1	GLS inhibitor inconclusive, JMJD2A Tudor 89µM, G9a inh inconclusive
CC1=C(Nc2ccc(C(=O)O)cc2)C(=O)c2ccccc2C1=O	JMJD2A Tudor inconclusive, BAZ2B block 45µM, G9a inh inconclusive
CCS(=O)(=O)N1CCc2cc(C(=O)NC(C)c3ccccc3)ccc21 (stereo unspecified)	none
CCN(CC)c1ccc(NC(=O)CN2CCN(CC(=O)Nc3ccccc3OC)CC2)cc1	HP1b chromo inh inconclusive, JMJD2A Tudor 56µM, BAZ2B block inconclusive, G9a inh 45µM
CC1C/C(=C/c2ccncc2)C(=O)/C(=C/c2ccncc2)C1 (stereo unspecified)	BAZ2B block inconclusive
O=C(Nc1ccc(N2CCCC2)cc1)c1ccccc1[N+](=O)[O-]	G9a inh 13µM
Cc1cc(O)c(C=Nc2ccc(Cl)cn2)c(=O)o1	JMJD2A Tudor 31.6µM, BAZ2B block inconclusive
COC(=O)/C=C1\N/C(=N/c2nc(C)c3cc(OC)ccc3n2)NC1=O	none
COc1cc(C)ccc1OCCCn1c(-c2ccc(Cl)cc2)nc2ccccc2c1=O	none
CN(CCc1ccccn1)C(=S)NC(=O)c1ccco1	BAZ2B block inconclusive, G9a inh 20µM
Cc1cc(Cl)c(OCCCn2ccnc2)c(Br)c1	HP1b chromo inh inconclusive, JMJD2A Tudor 22µM, BAZ2B block 50µM, G9a inh inconclusive
COc1cc2ccccc2cc1C(=O)N(CCN(C)C)c1nc2ccc(Br)cc2s1	HP1b chromo inh inconclusive, JMJD2A Tudor inconclusive, BAZ2B block inconclusive, G9a inh 25.1µM
Cc1cc(C(=O)CSc2n[nH]c(N)n2)c(C)n1-c1ccc2c(c1)OCO2	HP1b chromo inh inconclusive, JMJD2A Tudor inconclusive, BAZ2B block inconclusive, G9a inh inconclusive
CCN(CC)S(=O)(=O)c1ccc2c(c1)c(=O)c(C(=O)NCc1ccc(Cl)cc1)cn2C	none (no result: BAZ2B block)
CCCc1cc(-c2n[nH]c(=S)n2CC(C)C)cs1	GLS inhibitor inconclusive, JMJD2A Tudor 79.4µM, G9a inh 2µM
COc1cc(/C=N/n2c(-c3ccccc3)n[nH]c2=S)ccc1O	JMJD2A Tudor 5µM, G9a inh 2.2µM
CCCn1c(N)c(C(=O)CN(C)CC(=O)Nc2c(C)cc(C)cc2C)c(=O)[nH]c1=O	none
CCOc1ccccc1N1CCN(C(=O)c2ccc3[nH]c4c(c3c2)CCCC4)CC1	HP1b chromo inh inconclusive, JMJD2A Tudor 44.7µM, BAZ2B block 39.8µM, G9a inh 39.8µM
CCCNC(=O)c1ccc(-c2nc(CS(=O)(=O)c3ccc(C)cc3)c(C)o2)cc1	G9a inh inconclusive
Cc1cc(C)c2c(CN3CC(C)OC(C)C3)cc(=O)oc2c1C (stereo unspecified)	none
CCOc1cc(/C=N/Nc2cccc(C(=O)O)c2)ccc1OC(=O)c1ccccc1	HP1b chromo inh inconclusive, JMJD2A Tudor inconclusive, BAZ2B block inconclusive, G9a inh 10µM
CCCOc1ccc(C2c3c(oc4ccccc4c3=O)C(=O)N2CCN(CC)CC)cc1OC (stereo unspecified)	G9a inh 50.1µM
Cc1ccc(Nc2nc(C)nc(N)c2S(=O)(=O)c2ccccc2)cc1	none
CCn1nc(NS(=O)(=O)c2ccc([N+](=O)[O-])cc2)c2cc3ccccc3nc21	BAZ2B block inconclusive, G9a inh 44.7µM
CCCSc1nnc(NC(=O)CSc2nc3[nH]c(=O)cc(O)c3s2)s1	G9a inh inconclusive
CC(=O)Nc1nc(CC(C)C)cc(-c2ccco2)c1C#N	G9a inh 16µM
Cc1cccc(-n2c(Cn3nc(C)c([N+](=O)[O-])c3C)n[nH]c2=S)c1	JMJD2A Tudor 22µM, G9a inh inconclusive
Cc1cccc(C)c1NC(=O)C(c1ccccc1)N1CCC2(CC1)OCCO2 (stereo unspecified)	none (no result: BAZ2B block, G9a inh)
CC(OC(=O)C1CCN(S(=O)(=O)c2ccc(C(C)(C)C)cc2)CC1)C(=O)N1CCOCC1 (stereo unspecified)	G9a inh 17.8µM
Cc1ccc(S(=O)(=O)N(Cc2nc(-c3cccc(C)c3)no2)C2CCCCC2)cc1	none
C/C(=N\NC(=O)c1cc(-c2ccco2)nc2ccccc12)c1cccnc1	G9a inh 40µM
CC(C)n1nc(C(=O)NNC(=O)c2ccncc2)c2ccccc2c1=O	BAZ2B block inconclusive, G9a inh inconclusive
O=C(Cc1ccc(Cl)cc1)Nc1ccc(N2CCCC2)cc1	G9a inh inconclusive
CCOc1cc(CN2CCN(C(=O)c3ccco3)CC2)ccc1OC	HP1b chromo inh inconclusive, JMJD2A Tudor 5.6µM, BAZ2B block 50µM
COc1ccc(-c2ccc(N(C)C)cc2)cc1[C@H]1[C@H]2C=CC[C@@H](C)[C@@H]2C(=O)N1Cc1ccccc1	HP1b chromo inh inconclusive, JMJD2A Tudor 5.6µM, BAZ2B block inconclusive, G9a inh inconclusive
C/C(=N\NC(=O)C1=NNC(=O)C1C)c1cccs1 (stereo unspecified)	BAZ2B block inconclusive, G9a inh 44.7µM
CCC1=NN2C(=N)/C(=C\c3cccn3-c3c(C)cccc3C)C(=O)N=C2S1	G9a inh inconclusive
COc1ccc(C2NC(=S)NC3=C2CCc2cc(OC)ccc23)cc1 (stereo unspecified)	GLS inhibitor inconclusive, JMJD2A Tudor inconclusive, BAZ2B block inconclusive, G9a inh 39.8µM
Cn1nc(C(=O)NCc2ccccc2)c2ccccc2c1=O	none
CN(C)C(CNC(C(=O)Nc1ccc([N+](=O)[O-])cc1Br)c1ccccc1)c1ccccc1 (stereo unspecified)	HP1b chromo inh inconclusive, JMJD2A Tudor 35.5µM, G9a inh inconclusive (no result: BAZ2B block)
CS(=O)(=O)c1ccc(C(=O)Nc2ccc(N3CCOCC3)cc2)c(Cl)c1	none

Bioassay records deposited in PubChem by National Center for Advancing Translational Sciences (NCATS).
